Test results taken from PubChem BioAssay.
Active and inactive are the calls of the source.

What was measured:
Albumin (Bos taurus) = Albumin (Bos taurus) (UniProt P02769); experiment: bovine serum albumin binders on microarray, profiling panel, artefact control for SMM control protein annotation, biochemical, small-molecule microarray, Alexa647 label, 635/667 nm fluorescence (AID 1118); details: BSA-A647 binding, fluorescence 635 nm, higher = more signal;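 also: score merges 667 nm emission intensity and signal-to-noise per printed compound spot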
[1] = small-molecule microarray binders of probe aXIP, primary screen, biochemical, NeuroSMM set, 635/667 nm fluorescence (AID 1119); details: higher = more signal, called active from +8 up or from −8 down;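 also: probe is the protein aXip251-270 applied at 1 µg/mL to compound-printed slides; binding of probe to printed compounds measured as 667 nm fluorescence plus signal to noise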
[2] = small-molecule binders of probe aNOTCH3, primary screen, biochemical, small-molecule microarray, 635/667 nm fluorescence (AID 1120); details: higher = more signal;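 also: probe is a biotin-tagged antibody raised against NOTCH3 rather than NOTCH3 protein; score merges spot fluorescence near 667 nm with spot signal to noise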
[3] = small-molecule binders of probe aNOTCH2, primary screen, biochemical, small-molecule microarray, 635/667 nm fluorescence (AID 1121); details: higher = more signal;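 also: score merges feature fluorescence read at 667 nm with its signal to noise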
[4] = biological target: Carbonic anhydrase 2 (Homo sapiens) (UniProt P00918); experiment: CAII small-molecule binders, profiling panel, biochemical, small-molecule microarray, Alexa647-labelled CAII (AID 1122); details: CAII-A647 binding fluorescence, higher = more signal
[5] = COS7 lysate on small-molecule microarray, probe aHis, 635 nm (AID 1123); details: COS7 cell lysate, fluorescence, higher = more signal;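 also: z-score combines 667nm fluorescence intensity with signal-to-noise per printed compound spot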
[6] = compound binding in COS7 lysate, probe aLAP1, primary screen, cell lysate, small-molecule microarray (AID 1124); details: probe aLAP1, fluorescence, higher = more signal;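 also: lysate comes from COS7 cells expressing LAP1 and is applied at 0.3 µg/mL; score merges spot fluorescence near 667 nm with signal-to-noise over triplicate slides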
Sam68 (KHDRBS1) = experiment: Sam68 small-molecule binders, primary screen, biochemical, small-molecule microarray, 635 nm fluorescence (AID 1125); details: small-molecule microarray binding, higher = more signal;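 also: score merges 667 nm channel intensity with signal to noise over triplicate slides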
[7] = test system: Chordin-like protein 2 (CHRDL2); experiment: CHRDL2 small-molecule binders, primary screen, biochemical, small-molecule microarray, 635 nm fluorescence (AID 1126); details: small-molecule microarray binding, fluorescence 635 nm; higher = more signal;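 also: printed compound slides probed with Chrdl2 protein at 4 µg/mL for 1 h at 4 C; score merges 667 nm emission intensity with signal to noise over three replicate slides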
[8] = biological target: Concanavalin-A (Canavalia ensiformis) (UniProt P02866); experiment: ConA small-molecule binders, primary screen, artefact control for SMM control protein annotation, biochemical, small-molecule microarray, Alexa647 label, 635 nm (AID 1127); details: ConA-A647 binding fluorescence, higher = more signal;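 also: z combines 667 nm emission intensity with signal-to-noise across three replicate slides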
[9] = anti-His antibody binders, primary screen, artefact control for SMM control protein annotation, biochemical, small-molecule microarray, 635 nm fluorescence (AID 1128); details: anti-His Alexa647 antibody binding, higher = more signal;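 also: score merges feature fluorescence with signal-to-noise for each printed compound spot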
[10] = test system: Human papillomavirus type 1a E7 protein (residues 1-88); experiment: HPV1a E7 small-molecule binders, primary screen, biochemical, small-molecule microarray, residues 1-88, 635 nm (AID 1129); details: small-molecule microarray binding, fluorescence 635 nm; higher = more signal
[11] = biological target: Focal adhesion kinase 1 (Homo sapiens) (UniProt Q05397); experiment: small-molecule microarray binders of FAK, primary screen, biochemical, 635/667 nm fluorescence, BSA, DTT (AID 1130); details: PTK2 binding, 635 nm fluorescence, higher = more signal;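 also: composite of spot emission at 667 nm and signal to noise over triplicate slides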
[12] = test system: Fibrinogen (Alexa647-labelled); experiment: fibrinogen binders on compound microarrays, profiling panel, artefact control for SMM control-protein annotation, biochemical, small-molecule microarray, 635/667 nm fluorescence (AID 1131); details: fibrinogen-A647 binding fluorescence, higher = more signal;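 also: z-score merges 667 nm fluorescence with per-spot signal-to-noise over triplicate slides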
[13] = biological target: Follistatin (Homo sapiens) (UniProt P19883); experiment: follistatin binders on small-molecule microarrays, primary screen, biochemical, small-molecule microarray, 635/667 nm fluorescence (AID 1132); details: FST binding, 635 nm fluorescence, higher = more signal
[14] = biological target: Fibroblast growth factor 2 (Homo sapiens) (UniProt P09038); experiment: FGF2 binders on small-molecule microarrays, primary screen, biochemical, small-molecule microarray, 635/667 nm fluorescence (AID 1133); details: small-molecule microarray binding, FGF2, fluorescence 635/667; higher = more signal
[15] = mitochondrial membrane potential change in A549 cells, profiling panel, cell-based, JC-1 fluorescence, basal, 24 h, 100 nL (AID 1138); details: higher = more signal;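 also: A549 lung adenocarcinoma cells under basal conditions with no added stimulus; test concentration not given here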
Lefty1 = Lefty1 binders on small-molecule microarrays, primary screen, biochemical, small-molecule microarray, 635/667 nm fluorescence (AID 1139); details: small-molecule microarray binding, fluorescence 635/667; higher = more signal
[16] = test system: wheat germ agglutinin (Triticum aestivum), Alexa647-labelled; experiment: wheat germ agglutinin binders on compound microarrays, profiling panel, artefact control for SMM control-protein annotation, biochemical, small-molecule microarray, 635/667 nm fluorescence (AID 1140); details: WGA-A647 binding, 635 nm fluorescence, higher = more signal;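 also: score merges 667 nm feature emission with signal to noise over triplicate slides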
[17] = biological target: Luciferin 4-monooxygenase (Photinus pyralis) (UniProt P08659); experiment: firefly luciferase enzyme inhibitors, primary screen, biochemical, luminescence, purified enzyme, 2006 set (AID 1141); details: SteadyGlo luminescence, 30 min, higher = more signal, called active from +8 up or from −8 down;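 also: cell-free assay with purified firefly luciferase at 100 ng per well in PBS; test concentration not given here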
Sequence of Luciferin 4-monooxygenase (Photinus pyralis) (P08659 whole entry, looked up): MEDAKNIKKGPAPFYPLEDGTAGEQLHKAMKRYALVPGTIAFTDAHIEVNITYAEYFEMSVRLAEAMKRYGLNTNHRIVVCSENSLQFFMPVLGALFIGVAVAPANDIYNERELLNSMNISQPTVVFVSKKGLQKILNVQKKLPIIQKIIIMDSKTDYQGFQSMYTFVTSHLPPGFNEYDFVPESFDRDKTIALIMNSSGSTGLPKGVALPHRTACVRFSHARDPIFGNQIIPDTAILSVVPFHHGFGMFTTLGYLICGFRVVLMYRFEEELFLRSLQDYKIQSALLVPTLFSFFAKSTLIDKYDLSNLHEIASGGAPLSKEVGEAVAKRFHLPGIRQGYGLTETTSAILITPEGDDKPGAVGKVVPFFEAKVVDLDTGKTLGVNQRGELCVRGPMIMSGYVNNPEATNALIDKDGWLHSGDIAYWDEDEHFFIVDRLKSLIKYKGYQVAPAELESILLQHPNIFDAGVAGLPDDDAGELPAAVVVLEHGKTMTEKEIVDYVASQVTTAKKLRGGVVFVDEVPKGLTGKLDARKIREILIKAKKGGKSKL

Sequence of Focal adhesion kinase 1 (Homo sapiens) (Q05397 whole entry, looked up): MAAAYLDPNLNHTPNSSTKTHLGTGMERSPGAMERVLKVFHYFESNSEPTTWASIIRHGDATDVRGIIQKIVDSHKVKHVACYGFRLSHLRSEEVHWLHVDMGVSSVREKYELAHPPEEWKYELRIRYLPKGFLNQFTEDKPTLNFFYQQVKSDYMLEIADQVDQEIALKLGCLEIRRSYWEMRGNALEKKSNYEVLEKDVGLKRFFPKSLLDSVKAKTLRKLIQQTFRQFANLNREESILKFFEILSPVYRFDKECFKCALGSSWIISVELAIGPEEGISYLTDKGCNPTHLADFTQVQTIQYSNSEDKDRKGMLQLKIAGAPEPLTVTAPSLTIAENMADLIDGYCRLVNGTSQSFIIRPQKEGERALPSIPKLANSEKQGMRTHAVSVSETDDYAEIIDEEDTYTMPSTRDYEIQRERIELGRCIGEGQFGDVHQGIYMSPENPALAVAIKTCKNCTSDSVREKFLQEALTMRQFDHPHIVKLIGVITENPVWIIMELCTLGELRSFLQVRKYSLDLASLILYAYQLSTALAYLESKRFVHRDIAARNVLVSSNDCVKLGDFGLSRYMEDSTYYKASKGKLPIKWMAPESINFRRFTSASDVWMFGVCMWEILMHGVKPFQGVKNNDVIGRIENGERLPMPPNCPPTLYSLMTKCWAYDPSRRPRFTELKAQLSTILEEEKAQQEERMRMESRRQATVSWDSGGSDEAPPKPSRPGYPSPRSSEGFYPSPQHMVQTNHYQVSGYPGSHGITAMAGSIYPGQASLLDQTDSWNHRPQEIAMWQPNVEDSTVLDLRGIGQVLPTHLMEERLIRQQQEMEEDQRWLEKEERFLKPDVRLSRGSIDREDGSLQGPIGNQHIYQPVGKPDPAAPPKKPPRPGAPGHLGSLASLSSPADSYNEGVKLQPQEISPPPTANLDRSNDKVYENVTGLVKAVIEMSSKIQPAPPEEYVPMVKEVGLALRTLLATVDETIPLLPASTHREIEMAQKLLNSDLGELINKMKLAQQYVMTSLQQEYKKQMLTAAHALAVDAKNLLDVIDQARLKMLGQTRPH
Sequence of Concanavalin-A (Canavalia ensiformis) (P02866 whole entry, looked up): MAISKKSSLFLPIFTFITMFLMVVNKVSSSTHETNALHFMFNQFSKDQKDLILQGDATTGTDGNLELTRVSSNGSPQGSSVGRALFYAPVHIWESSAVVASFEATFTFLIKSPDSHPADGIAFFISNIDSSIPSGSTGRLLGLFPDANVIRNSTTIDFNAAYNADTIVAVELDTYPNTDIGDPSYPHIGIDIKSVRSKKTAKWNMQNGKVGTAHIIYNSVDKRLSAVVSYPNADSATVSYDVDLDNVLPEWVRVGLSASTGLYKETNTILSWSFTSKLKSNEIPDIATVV
Sequence of Follistatin (Homo sapiens) (P19883 whole entry, looked up): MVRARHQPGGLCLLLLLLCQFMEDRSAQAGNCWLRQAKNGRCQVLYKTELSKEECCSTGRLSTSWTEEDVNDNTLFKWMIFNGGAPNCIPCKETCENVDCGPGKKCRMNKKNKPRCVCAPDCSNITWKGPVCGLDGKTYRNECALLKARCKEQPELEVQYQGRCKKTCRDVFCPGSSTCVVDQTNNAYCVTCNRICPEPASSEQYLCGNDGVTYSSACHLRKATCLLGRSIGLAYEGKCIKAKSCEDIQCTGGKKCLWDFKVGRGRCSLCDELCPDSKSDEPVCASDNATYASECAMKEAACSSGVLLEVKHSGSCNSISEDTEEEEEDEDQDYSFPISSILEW
Sequence of Fibroblast growth factor 2 (Homo sapiens) (P09038 whole entry, looked up): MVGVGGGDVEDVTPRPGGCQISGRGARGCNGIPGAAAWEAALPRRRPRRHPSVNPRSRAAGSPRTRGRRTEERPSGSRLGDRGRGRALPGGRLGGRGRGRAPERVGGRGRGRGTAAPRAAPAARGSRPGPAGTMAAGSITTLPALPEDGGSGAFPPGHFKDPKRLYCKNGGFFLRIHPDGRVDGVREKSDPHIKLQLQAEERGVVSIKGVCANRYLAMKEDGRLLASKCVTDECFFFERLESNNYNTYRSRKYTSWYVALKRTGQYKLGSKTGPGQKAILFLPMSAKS
Sequence of Albumin (Bos taurus) (P02769 whole entry, looked up): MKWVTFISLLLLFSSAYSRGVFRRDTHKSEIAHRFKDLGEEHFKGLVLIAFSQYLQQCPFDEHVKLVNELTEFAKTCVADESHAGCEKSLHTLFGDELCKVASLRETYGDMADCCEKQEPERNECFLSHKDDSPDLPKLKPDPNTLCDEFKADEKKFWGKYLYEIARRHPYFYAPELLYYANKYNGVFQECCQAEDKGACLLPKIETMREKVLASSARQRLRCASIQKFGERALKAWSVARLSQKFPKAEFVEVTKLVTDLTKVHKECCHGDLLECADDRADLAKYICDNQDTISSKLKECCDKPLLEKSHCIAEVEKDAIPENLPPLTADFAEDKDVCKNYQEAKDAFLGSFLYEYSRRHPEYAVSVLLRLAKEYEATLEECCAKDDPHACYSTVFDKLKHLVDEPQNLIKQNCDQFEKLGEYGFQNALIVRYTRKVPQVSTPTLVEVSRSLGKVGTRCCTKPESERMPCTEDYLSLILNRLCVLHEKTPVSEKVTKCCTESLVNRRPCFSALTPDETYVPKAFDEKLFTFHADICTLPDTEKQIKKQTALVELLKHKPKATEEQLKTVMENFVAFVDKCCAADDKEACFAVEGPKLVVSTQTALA

Structure (SMILES) | composite z-score (Albumin (Bos taurus)) | composite Z-score [1] | composite z-score [2] | composite z-score [3] | composite z-score [4] | composite z-score [5] | composite z-score [6] | composite z-score (Sam68 (KHDRBS1)) | composite z-score [7] | composite z-score [8] | composite z-score [9] | composite z-score [10] | composite z-score [11] | composite z-score [12] | composite z-score [13] | composite z-score [14] | z-score [15] | composite z-score (Lefty1) | composite z-score [16] | z-score [17]
COc1ccc([Si](C)(C)[C@H]2[C@H](CCn3cc(CCO)nn3)O[C@@]3(C(=O)N(Cc4cccc(N5C(=O)c6cccc7cccc5c67)c4)c4ccccc43)[C@@H]2C)cc1 | 0.451 | 0.525 (inactive) | 0.0311 | -0.0974 | 0.584 | 0.791 | 1.65 | 1.22 | 0.438 | 1.11 | 0.246 | 1.05 | 0.124 | 0.497 | 0.958 | 0.691 | -0.338 | 1.21 | 0.878 | -1.54 (inactive)
COc1ccc([Si](C)(C)[C@H]2[C@H](CC(=O)N3CCC[C@H]3CO)O[C@@]3(C(=O)N(Cc4ccc(N5C(=O)c6cccc7cccc5c67)cc4)c4ccccc43)[C@@H]2C)cc1 | 0.121 | 0.829 (inactive) | 0.171 | -0.146 | 0.409 | 1.23 | 0.206 | 1.29 | 0.634 | 1.13 | 1.7 | 1.17 | 1.18 | 0.864 | 1.07 | 1.21 | 0.285 | 1.48 | 0.682 | 0.0355 (inactive)
C=CCOC(=O)[C@@H]1[C@H]2C(=O)O[C@H](c3ccccc3)[C@H](c3ccccc3)N2[C@H](c2ccc(OCCOC(=O)[C@@H]3C[C@@H]4C(=O)N[C@@H](CCCCNC(C)=O)C(=O)N4[C@@H]3c3ccc(O)cc3)cc2)[C@@]12C(=O)Nc1ccc(I)cc12 | -0.427 | 1.48 (inactive) | 0.844 | -0.0458 | 0.5 | 1.86 | 0.705 | 1.29 | 0.986 | 1.15 | 1.73 | 1.21 | 0.478 | 0.207 | 1.41 | 1.62 | -1.37 | 1.37 | 0.412 | -0.576 (inactive)
CCCN1C(=O)[C@@H]2Cc3c([nH]c4ccccc34)[C@@H](c3cccc(O)c3)N2C1=O | -0.17 | -0.12 (inactive) | -0.0967 | -0.0859 | -0.112 | 0.207 | 1.36 | 0.65 | 0.426 | 0.46 | -0.147 | 0.483 | 0.131 | 0.321 | 0.374 | 0.428 | 0.233 | 0.287 | -0.0455 | 0.718 (inactive)
CC(C)CNC(=O)[C@@]1(C)c2ccccc2C(=O)N(Cc2ccccc2)[C@H]1c1ccc(CO)cc1 | -0.928 | 3.02 (inactive) | -0.352 | -0.133 | 0.788 | 1.19 | 1.16 | -0.992 | -2.5 | -1.44 | -0.97 | -0.955 | -0.846 | -1.84 | -0.976 | -1.27 | -0.504 | -2.25 | -1.4 | 0.182 (inactive)
O=C(O)[C@]1(CCS(=O)(=O)c2ccccc2)N=C(c2ccc(OCCCO)cc2)O[C@@H]1c1ccccc1 | 0.815 | 0.207 (inactive) | 0.196 | 0.197 | 0.858 | 2.59 | 0.341 | 0.541 | -0.0616 | -0.251 | 0.367 | 0.228 | 0.221 | 0.447 | -0.029 | -0.0377 | 0.0511 | -0.655 | 1.36 | -1.87 (inactive)
Cc1cc(C)c(C(O)C2C=CC3C(=O)N(c4ccccc4)C(=O)C3N2Nc2ccccc2)c(C)c1 (stereo not given) | 0.767 | 0.0805 (inactive) | 0.236 | 0.294 | 0.781 | 2.13 | 0.0109 | 1.3 | -0.194 | 1.18 | 2.11 | 1.22 | 0.638 | 1.03 | 0.784 | 0.0968 | 0.384 | 0.366 | 1.43 | -0.584 (inactive)
CN(C)CCCCNC(=O)[C@H]1C[C@H]2C(=O)N[C@@H](CCCC[N+](C)(C)C)C(=O)N2[C@H]1c1cccc(OCCO)c1 | -0.355 | 2.15 (inactive) | -0.0774 | -0.112 | 0.798 | 0.726 | 0.448 | 1.15 | 1.23 | 1 | 1.06 | 0.809 | 0.373 | 0.54 | 1.35 | 1.67 | -0.312 | 1.35 | 0.115 | 0.53 (inactive)
CCOC(=O)C1=CC[C@@H](c2ccccc2)N(S(=O)(=O)c2ccc(C)cc2)[C@H]1C=C(C)C | 0.856 | 0.325 (inactive) | 0.31 | -0.0209 | 0.491 | 2.14 | 0.149 | 1.3 | 0.542 | 0.947 | 0.875 | 1.22 | 0.503 | 0.911 | 0.97 | 0.481 | 2.58 | 0.811 | 0.546 | 2.12 (inactive)
C#CCNS(=O)(=O)N(C)C | 0.225 | 0.0498 (inactive) | -0.124 | -0.14 | -0.107 | 0.214 | -0.113 | 0.815 | 0.497 | 0.0968 | 0.446 | 0.928 | 0.17 | 0.276 | 0.103 | 0.203 | 0.497 | 0.643 | 0.0088 | 0.991 (inactive)
